Sampled rows, rich in hits. Any-hit rate of the full collection: about 4.1%.
Autofluor counter = counter-screen for toxin protease inhibitors: compound fluorescence. 360,000 tested, 3.1% active. AID 624483. compound autofluorescence counterscreen, microsphere flow cytometry; hits give high values. fluorescence intensity (test concentration not listed); in the data active means fluorescence intensity above about 16000; inconclusive means no clear call, values can overlap the other calls
MazF activator = activators of E. coli MazEF toxin-antitoxin RNase, primary screen, biochemical, fluorescence, uHTS; Endoribonuclease toxin MazF (Escherichia coli (strain K12)), P0AE70; FAM/BHQ RNA-DNA oligo cleavage fluorescence, 5 h; activation, % at 20 µM; 350,000 tested, 0.32% active; AID 504720, 2011; in the data active means activation above about 50%
Target sequence (P0AE70 whole entry, looked up): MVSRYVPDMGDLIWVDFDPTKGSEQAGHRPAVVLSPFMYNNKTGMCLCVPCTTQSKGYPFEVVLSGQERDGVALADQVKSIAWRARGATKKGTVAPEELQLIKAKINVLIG
Anthrax LF inh2 = Bacillus anthracis LF protease inhibitors, primary screen, biochemical, multiplex microsphere, MLPCN library; 360,000 tested, 0.12% active; inhibition, % at 10 µM; Lethal factor (Bacillus anthracis), P15917; AID 588501, 2011; multiplex microsphere protease cleavage assay
BoNT-F LC inh = BoNT/F light chain protease inhibitors, primary screen, biochemical, flow cytometry, MLPCN library | inhibition, % at 10 µM | 360,000 tested, 0.22% active | Multiplex microsphere protease cleavage assay | Botulinum neurotoxin type F light chain protease (Clostridium botulinum); in the data active means inhibition above about 35%, passing the limit was not always enough; inconclusive means no clear call, values can overlap the other calls
VHR inh abs = VHR1 phosphatase inhibitors, primary screen, biochemical, absorbance, uHTS | inhibition, % at 13.3 µM | recombinant VHR phosphatase, pNPP absorbance | Dual specificity protein phosphatase 3 (Homo sapiens), P51452 | 290,000 tested, 0.52% active; in the data active means inhibition above about 50%
Target sequence (P51452 whole entry, looked up): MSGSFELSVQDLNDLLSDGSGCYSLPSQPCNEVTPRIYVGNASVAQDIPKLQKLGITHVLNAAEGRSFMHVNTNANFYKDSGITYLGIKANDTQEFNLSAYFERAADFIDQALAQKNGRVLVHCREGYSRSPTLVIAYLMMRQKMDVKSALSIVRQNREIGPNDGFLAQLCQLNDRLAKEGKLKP
BoNT-A LC inh2 = BoNT/A light chain protease inhibitors, primary screen, biochemical, flow cytometry, MLPCN library | inhibition, % at 10 µM | 360,000 tested, 0.17% active | Botulinum neurotoxin type A light chain protease (Clostridium botulinum A str. ATCC 3502) | multiplex microsphere protease substrate cleavage
Of the large screens only hits and unclear results are named; the others gave an inactive call. Unless noted, no stated cut-off is given here; in the data, active means inhibition above about 30%; inconclusive means no clear call, values can overlap the other calls; inactive means below that.

O=C(NCc1ccc(Cl)cc1)C(=O)N/N=C/c1ccc(Br)cc1	VHR inh abs 52.3
O=C(CCCn1c(SCC(=O)c2ccc(Cl)cc2)nc2ccccc2c1=O)NCc1ccco1	none (no result: Autofluor counter, Anthrax LF inh2, BoNT-F LC inh, BoNT-A LC inh2)
CC[C@@H](C)[C@H](CN[C@H](CNC)[C@@H](C)O)NCCc1ccc(OC)cc1	none
Cc1ccc(/C=C/C(=O)N2CC(C)CC(C)C2)o1 (configuration not stated)	none
CC(C)[C@H](CN1CCC[C@H]1CN1C(N)=NC[C@H]1C(C)C)N1C[C@@H](Cc2ccccc2)N(CCCC2CCCC2)C1=N	none (no result: VHR inh abs)
CCN(CC)C(=O)Cn1cnc2c1c(=O)n(C)c(=O)n2C	none (no result: Autofluor counter, Anthrax LF inh2, BoNT-F LC inh, BoNT-A LC inh2)
CCOC(=O)c1c(C)c(C(=O)NCc2ccc3c(c2)OCO3)c(C)n1C	Autofluor counter 16759
CCCCCC(=O)Nc1c(-c2ccc(OC)cc2)c(=O)c2ccccc2n1C	Autofluor counter 21066
O=C1C2C3C=CC(C3)C2S(=O)(=O)C2C3C=CC(C3)C12 (configuration not stated)	none (no result: VHR inh abs)
COc1ccc(S(=O)(=O)NCCCCNS(=O)(=O)c2ccc(OC)cc2)cc1	none
CCOc1ccc(NC(=O)CN(C)C(=O)CSCc2ccc(C)cc2)cc1OCC	none (no result: VHR inh abs)
CCOC(=O)c1c(NC(=O)CN2C(=O)NC3(CCCCC3C)C2=O)sc(C)c1CC (configuration not stated)	Autofluor counter inconclusive, BoNT-F LC inh inconclusive (no result: VHR inh abs)
COc1ccc(C2c3ccc(O)cc3Oc3ncn(CCN4CCOCC4)c(=N)c32)cc1 (configuration not stated)	none
CC(C)(C)C(=O)N1CCN(c2ccc([N+](=O)[O-])c(-n3nc(-c4ccccc4)c4ccccc4c3=O)c2)CC1	none
Cc1cc2n(n1)C(c1ccccc1)Nc1ccccc1-2 (configuration not stated)	Autofluor counter 16831
O=C(CCCn1c(=S)[nH]c2ccccc2c1=O)NC1CCCC1	Autofluor counter 16938
O=C(CSc1ncn[nH]1)c1ccc2c(c1)OCCO2	none
CCCOc1ccc(C2C(=O)N(C3CCCCC3)CC(=O)N2CCC)cc1OC (configuration not stated)	Autofluor counter 20044
CC1CCC(NC(=O)c2nn(C)c(=O)c3ccccc23)CC1 (configuration not stated)	none (no result: VHR inh abs)
COc1ccc(NC(=O)CN2CCC(NC(=O)C3CCCCC3)CC2)cc1	Autofluor counter 23189
O=C(CN1CCN(c2nc(-c3ccc(F)cc3)cs2)CC1)NCc1ccc2c(c1)OCO2	Autofluor counter 23682
CCOC(=O)c1ccc(NC(=O)C(C)NS(=O)(=O)c2ccc(OC)cc2)cc1 (configuration not stated)	Autofluor counter 16181
C[C@@]12C(=O)N(Cc3ccc(F)cc3)CC(=O)N1[C@H]1c3cc(Cl)ccc3OC[C@@H]1[C@@H]2c1ccccc1	none (no result: VHR inh abs)
O=C(CSc1ncn[nH]1)Nc1ccc2c(c1)OCCO2	Autofluor counter 23582
CC(C)C[C@H]1CN(CCCC[C@@H]2CNC(=O)C(=O)N2Cc2ccccc2)C(=O)C(=O)N1Cc1ccccc1	none (no result: MazF activator, VHR inh abs)
CCN(CC)c1ccc(/C=N/NC(=O)c2ccc([N+](=O)[O-])cc2)cc1	none
CCOC(=O)C(C(=O)OCC)C(=O)c1cc(OC)c(OC)c(OC)c1	VHR inh abs 51.8
CCCC(=O)N1CCC1(C)C(=O)NS(=O)(=O)c1ccc(C)cc1 (configuration not stated)	none (no result: MazF activator, VHR inh abs)
Cc1ccc(-c2cc(C(=O)N3CCN(C(=O)c4ccco4)CC3)no2)cc1	Autofluor counter 20055
Cc1ccc(NC(=O)Cc2nnc(SCC(=O)c3ccc(Br)cc3)n2C)cc1Cl	none (no result: Autofluor counter, MazF activator, Anthrax LF inh2, BoNT-F LC inh, BoNT-A LC inh2)
Cc1cc(=O)n2nc(N3CCCC3C(=O)Nc3cccc(Cl)c3C)sc2n1 (configuration not stated)	Autofluor counter 20778
CCC(C)(O)c1[nH]c2ccc(C(F)(F)F)cc2c1C (configuration not stated)	none
Cc1ccc(S(=O)(=O)N2CCC(C(=O)NCc3ccncc3)CC2)cc1	Autofluor counter 21375
O=S(=O)(N1CCCCC1)N1CCN(CC(O)COc2ccc3cc(Br)ccc3c2)CC1 (configuration not stated)	none
Cc1ccc(S(=O)(=O)N2CCC(C(=O)N3CCC[C@H]3C(=O)NC3CCS(=O)(=O)C3)CC2)cc1 (some centres not stated)	Autofluor counter 23712, BoNT-A LC inh2 inconclusive
O=C(Nc1cccc(C(F)(F)F)c1)C1CC(=O)N(CCc2ccccc2)C1 (configuration not stated)	none (no result: VHR inh abs)
CCCc1nnc(NC(=O)CCCN2C(=O)c3ccccc3C2=O)s1	none
Cc1cc(C(=O)OCC(=O)NC(C)(C)C)c2ccccc2n1	Autofluor counter 16530, BoNT-A LC inh2 inconclusive
Cn1c(SCC(=O)Nc2ccccc2C(F)(F)F)nc2c(c1=O)SCC2	none
CC(=O)c1ccc(Sc2ccc(C(C)=O)cc2)cc1	none
CN(c1ccc(OCC(=O)N2CCC(C(N)=O)CC2)cc1)S(=O)(=O)c1cccs1	Autofluor counter 21812, BoNT-A LC inh2 inconclusive
COc1ccc(NC(=O)C2CCCN(c3c4c(nc5ncnn35)CCC4)C2)cc1 (configuration not stated)	Autofluor counter 23021
CC(C)(C)OC(=O)N1CC(O)CC1C(=O)OCC(=O)c1ccc(Cl)cc1 (configuration not stated)	Autofluor counter 20684
O=C(c1c(F)cccc1F)N(C1CCCCC1)C1CCCCC1	none
Cc1ccc(C(=O)NC2CC3CCCC(C2)N3Cc2ccccc2)cc1 (configuration not stated)	BoNT-F LC inh inconclusive, VHR inh abs 52.8
O=[N+]([O-])c1ccc(NN=Cc2ccc3c(c2)OCO3)nc1	MazF activator 106 (no result: VHR inh abs)
O=C(c1cccn2c(=O)c3cc(Cl)ccc3nc12)N1CCN(Cc2ccc3c(c2)OCO3)CC1	Autofluor counter 16508
O=C(O)CCCCCN1C(=O)/C(=C\c2ccncc2)SC1=S	none
CCOC(=O)C1C(=O)NC(c2ccccc2)=NC1c1ccc(Cl)cc1 (configuration not stated)	Autofluor counter 22764
CCCCn1nnc(NC(=O)CCC)n1	Autofluor counter 19212
Cc1ccc(NC(=O)COC(=O)Cn2c(C)csc2=O)cc1C	Autofluor counter 17233
Cc1ccc(/C=N/Nc2ccnc3cc(Cl)ccc23)c(C)c1	VHR inh abs 87
O=C(c1ccccc1)N1CCN(C(=O)C2CC2)CC1	none
C=CCn1c(Cc2ccc(OCC)cc2)nnc1SCC(N)=O	none
Cc1c(C(=O)Oc2cc(N)n(S(C)(=O)=O)n2)cccc1[N+](=O)[O-]	MazF activator 73.8
Cc1c(Cl)cccc1NC(=O)Cn1c(CCC(=O)O)ccc1-c1ccccc1	BoNT-F LC inh 48
Cc1cccc(-n2nc(C)cc2N)c1	none
Cc1ccc(C(=O)COC(=O)C2C3C=CC(C3)C2C(=O)OCC(=O)c2ccc(C)c(C)c2)cc1C (configuration not stated)	Autofluor counter 22921, BoNT-A LC inh2 inconclusive
Cc1cccc(C(=O)NCCc2nnc(SCC(=O)Nc3nc(C)cs3)n2C)c1	Autofluor counter 16360, BoNT-A LC inh2 inconclusive
O=C1CSCC(=O)N1c1ccccc1	none
